# According to PubChem BioAssay (Tox21):
# Records with an inconclusive call do not appear. Where a call stands in place of a potency, no number is given. The source made the active and inactive calls. Calls follow the shape of the dose curve; as a rule, active = well fitted curve in the direction sought with a large enough effect in the repeat runs; inconclusive = weak or mixed curves; inactive = no such curve, though single readings can be large; an effect the other way counts as inactive or inconclusive.
# Assay: qHTS RealTime-Glo MT Cell Viability Assay in HEK293 cells - 24 hour (AID 1224886); also: top concentration of the series differs between compounds; nearly all actives have a fitted effect of over 50% in size
# Conditions: RealTime-Glo luminescence; series mostly up to 76.8 µM
# How it was run: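 Quantitative high-throughput screen of the Tox21 10K library in HEK293: cells and RealTime-Glo reagents plated together, compound added at 5 h, luminescence monitored through 40 h at 37 C.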
row,SMILES,Potency
1,C=CC(=O)CCCCC,inactive
2,CC(=O)O[C@@H]1CC2CCC1(C)C2(C)C (stereo partly specified),inactive
3,COP(=O)(O)OP(=O)(O)OC,inactive
4,CCCc1ccc(O)cc1,inactive
5,OC[C@H]1O[C@@H](O[C@@H]2[C@@H](CO)O[C@](O)(CO)[C@H]2O)[C@H](O)[C@@H](O)[C@H]1O,inactive
6,[O-][n+]1cccc(/C(Cl)=N/OC[C@@H](O)CN2CCCCC2)c1,inactive
7,O=C(CN1CCNCC1)NC1CCCCC1,inactive
8,OCCN1CCOCC1,inactive
9,CCCC(=O)OCCC(C)CCC=C(C)C (stereo unspecified),inactive
10,Cc1ccc(C(C)NC(=O)[C@@H](NC(=O)OC(C)C)C(C)C)cc1 (stereo partly specified),inactive
11,O=C1CCCCO1,inactive
12,N#CCC(=O)NN,inactive

# Assay: qHTS RealTime-Glo MT Cell Viability Assay in HEK293 cells - 8 hour (AID 1224887); also: top concentration of the series differs between compounds; nearly all actives have a fitted effect of over 50% in size
# Conditions: RealTime-Glo luminescence; series mostly up to 76.8 µM
# How it was run: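 Tox21 screen in HEK293 using RealTime-Glo MT chemistry, with cells and reagent co-dispensed. Luminescence proportional to viable cell number was captured at intervals during 40 h compound exposure at 37 C.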
row,SMILES,Potency
1,CCC/C=C(\C=O)CC,inactive
2,O=C(Cl)c1ccccc1[N+](=O)[O-],inactive
3,CCC(=O)CC,inactive
4,CC(Oc1cc(Cl)ccc1Cl)C(=O)O (stereo unspecified),inactive
5,Nc1nc(-c2ccccc2)c(Br)c(=O)[nH]1,inactive
6,CC1=C(C(=O)O)N2C(=O)[C@@H](NC(=O)[C@H](N)C3=CCC=CC3)[C@H]2SC1,inactive
7,Nc1nnnn1-c1ccccc1,inactive
8,CC(C)OC(=O)CCC(=O)OC(C)C,inactive
9,COC(C)(OC)OC,inactive
10,C[C@]12CCC(=O)C=C1CC[C@H]1[C@@H]3CC[C@](O)(C(=O)CO)[C@@]3(C)C[C@H](O)[C@@]12F,inactive
11,C=C(C)[C@@H]1CC=C(C)CC1,inactive
12,COC(=O)/C=C\C(=O)O,inactive
13,CCCSSCCC,inactive
14,CCC(=O)Oc1ccc2c(c1)CC[C@@H]1[C@@H]2CC[C@@]2(C)[C@H]1C[C@@H](OC(=O)CC)[C@@H]2OC(=O)CC,inactive
15,CC(=O)C(C)O (stereo unspecified),inactive
16,Cc1ncc([N+](=O)[O-])n1CC(C)O (stereo unspecified),inactive
17,C[C@H]1[C@@H](c2ccccc2)NC(=O)N1C,inactive
18,CC1CC(=O)CC(C)(C)C1 (stereo unspecified),inactive
19,CCCCOCC(C)O (stereo unspecified),inactive

row,SMILES,Potency
1,COc1cc(OC)nc(O[C@H](C(=O)O)C(OC)(c2ccccc2)c2ccccc2)n1,inactive
2,Cc1ccnc(N)c1,inactive
3,CC(C)OC(=O)OCOP(=O)(CO[C@H](C)Cn1cnc2c(N)ncnc21)OCOC(=O)OC(C)C,inactive
4,Cn1c(=O)c2c(ncn2CCO)n(C)c1=O,inactive
5,CN(C)CCCCl,inactive
6,CC(C)Cn1cnc2c1c(=O)n(C)c(=O)n2C,inactive
7,C=CC(=O)CCCCC,inactive
8,CC(=O)O[C@@H]1CC2CCC1(C)C2(C)C (stereo partly specified),inactive
9,COP(=O)(O)OP(=O)(O)OC,inactive
10,CCCc1ccc(O)cc1,inactive
11,OC[C@H]1O[C@@H](O[C@@H]2[C@@H](CO)O[C@](O)(CO)[C@H]2O)[C@H](O)[C@@H](O)[C@H]1O,inactive
12,[O-][n+]1cccc(/C(Cl)=N/OC[C@@H](O)CN2CCCCC2)c1,inactive
13,O=C(CN1CCNCC1)NC1CCCCC1,inactive
14,OCCN1CCOCC1,inactive
15,CCCC(=O)OCCC(C)CCC=C(C)C (stereo unspecified),inactive
16,Cc1ccc(C(C)NC(=O)[C@@H](NC(=O)OC(C)C)C(C)C)cc1 (stereo partly specified),inactive
17,O=C1CCCCO1,inactive
18,N#CCC(=O)NN,inactive

# Assay: A CellTox Green Cytotoxicity Assay to monitor cytotoxicity in HEK293 cells - 16 hour (AID 1224888); also: nearly all actives have a fitted effect of over 35% in size
# Conditions: CellTox Green fluorescence; series mostly up to 76.8 µM
# How it was run: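 Seeding of HEK293 cells together with cytotoxicity dye preceded a 5 h incubation at 37 C/5% CO2. Test compounds in DMSO were then added and fluorescence monitored across 40 h.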
row,SMILES,Potency
1,CCC/C=C(\C=O)CC,inactive
2,O=C(Cl)c1ccccc1[N+](=O)[O-],inactive
3,CCC(=O)CC,inactive
4,CC(Oc1cc(Cl)ccc1Cl)C(=O)O (stereo unspecified),inactive
5,Nc1nc(-c2ccccc2)c(Br)c(=O)[nH]1,inactive
6,CC1=C(C(=O)O)N2C(=O)[C@@H](NC(=O)[C@H](N)C3=CCC=CC3)[C@H]2SC1,inactive
7,Nc1nnnn1-c1ccccc1,inactive
8,CC(C)OC(=O)CCC(=O)OC(C)C,inactive
9,COC(C)(OC)OC,inactive
10,C[C@]12CCC(=O)C=C1CC[C@H]1[C@@H]3CC[C@](O)(C(=O)CO)[C@@]3(C)C[C@H](O)[C@@]12F,inactive
11,C=C(C)[C@@H]1CC=C(C)CC1,inactive
12,COC(=O)/C=C\C(=O)O,inactive
13,CCCSSCCC,inactive
14,CCC(=O)Oc1ccc2c(c1)CC[C@@H]1[C@@H]2CC[C@@]2(C)[C@H]1C[C@@H](OC(=O)CC)[C@@H]2OC(=O)CC,inactive
15,CC(=O)C(C)O (stereo unspecified),inactive
16,Cc1ncc([N+](=O)[O-])n1CC(C)O (stereo unspecified),inactive
17,C[C@H]1[C@@H](c2ccccc2)NC(=O)N1C,inactive
18,CC1CC(=O)CC(C)(C)C1 (stereo unspecified),inactive
19,CCCCOCC(C)O (stereo unspecified),inactive

row,SMILES,Potency
1,COc1cc(OC)nc(O[C@H](C(=O)O)C(OC)(c2ccccc2)c2ccccc2)n1,inactive
2,Cc1ccnc(N)c1,inactive
3,CC(C)OC(=O)OCOP(=O)(CO[C@H](C)Cn1cnc2c(N)ncnc21)OCOC(=O)OC(C)C,inactive
4,Cn1c(=O)c2c(ncn2CCO)n(C)c1=O,inactive
5,CN(C)CCCCl,inactive
6,CC(C)Cn1cnc2c1c(=O)n(C)c(=O)n2C,inactive
7,C=CC(=O)CCCCC,inactive
8,CC(=O)O[C@@H]1CC2CCC1(C)C2(C)C (stereo partly specified),inactive
9,COP(=O)(O)OP(=O)(O)OC,inactive
10,CCCc1ccc(O)cc1,inactive
11,OC[C@H]1O[C@@H](O[C@@H]2[C@@H](CO)O[C@](O)(CO)[C@H]2O)[C@H](O)[C@@H](O)[C@H]1O,inactive
12,[O-][n+]1cccc(/C(Cl)=N/OC[C@@H](O)CN2CCCCC2)c1,inactive
13,O=C(CN1CCNCC1)NC1CCCCC1,inactive
14,OCCN1CCOCC1,inactive
15,CCCC(=O)OCCC(C)CCC=C(C)C (stereo unspecified),inactive
16,Cc1ccc(C(C)NC(=O)[C@@H](NC(=O)OC(C)C)C(C)C)cc1 (stereo partly specified),inactive
17,O=C1CCCCO1,inactive
18,N#CCC(=O)NN,inactive
